SNCA expr inh = SNCA gene expression inhibition; hit rate 0.17% among 140,000; HEK-293 SNCA-luciferase knock-in, luminescence, 24 h; Potency, µM (top dose mostly 57.2 µM), hits mostly inhibitors; note: nearly all actives have a fitted effect of over 45% in size
KDM5B inh = KDM5B demethylase inhibition; KDM5B demethylase, FDH-coupled NADH fluorescence (FDH is formaldehyde dehydrogenase); hit rate 2.6% among 220,000; Potency, µM (doses to about 57.7 µM), usual class: inhibitors; Q9UGL1; note: nearly all actives have a fitted effect of over 70% in size
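Inhibition is measured as reduced NADH fluorescence generation from FDH coupling to formaldehyde release. Truncated KDM5BΔAP at 200 nM final acts on H3K4me3 peptide (12.5 µM in substrate mix) in pH 7.5 HEPES buffer with Tween-20, 30 min, room temperature.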
IP6K1 inh = blocks human inositol hexakisphosphate kinase 1. Q92551. IP6K1 kinase, ADP-Glo luminescence, 2 h; hits give low values. activity change, % (series mostly up to about 58 µM). hit rate 0.81% among 140,000; in the data active = activity change below about -25%
Target sequence (Q92551 whole entry, looked up): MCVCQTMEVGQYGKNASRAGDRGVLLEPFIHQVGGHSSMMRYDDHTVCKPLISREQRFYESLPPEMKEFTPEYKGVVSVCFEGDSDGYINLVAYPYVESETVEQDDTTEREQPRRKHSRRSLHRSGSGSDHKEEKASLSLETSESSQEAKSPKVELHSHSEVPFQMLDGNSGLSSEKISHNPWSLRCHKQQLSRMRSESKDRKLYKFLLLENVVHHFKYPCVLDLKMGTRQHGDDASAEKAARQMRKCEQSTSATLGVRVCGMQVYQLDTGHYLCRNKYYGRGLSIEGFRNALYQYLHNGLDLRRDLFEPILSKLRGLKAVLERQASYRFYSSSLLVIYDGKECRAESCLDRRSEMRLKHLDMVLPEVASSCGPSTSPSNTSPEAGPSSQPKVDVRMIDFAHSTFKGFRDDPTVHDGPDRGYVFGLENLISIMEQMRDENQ
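ADP-Glo luminescence measures ADP made by human IP6K1 during a 2 h RT reaction with ATP/IP6 (mix at 1.3 mM/130 uM); top library doses 57.5 and 19.1 uM final.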
SNCA viab count = reduces viability of HEK-293 SNCA reporter cells. hit rate 0.12% among 150,000. Potency, µM (highest dose often 57.1 µM), actives largely listed as cytotoxic. HEK-293-SNCA-luc viability, GF-AFC fluorescence, 24 h. AID 1671193; note: nearly all actives have a fitted effect of over 30% in size
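Cytotoxicity counterscreen: after 24 h compound treatment of genome-edited SNCA-luciferase HEK-293 cells, live-cell protease substrate GF-AFC read by fluorescence after 30 min; activity scaled between DMSO (0%) and medium-only (-100%), curves Hill-fitted.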
Hits are given with their value; 0 = inactive; ? = inconclusive; - = no result given; [ ] = another dose, or the depositor's remark. The list is not random: actives were taken first. Their share in the collection is about 2.9%. Unless noted, calls come from the whole dose curve; as a rule, active = well fitted curve in the direction sought with a large enough effect; inconclusive = small, poorly fitted or top-dose-only effect, or another doubt; inactive = no such curve, though single readings can be large; an effect the other way counts as inactive or inconclusive.

SMILES | SNCA expr inh | KDM5B inh | IP6K1 inh | SNCA viab count
O=C(NCCN1CCOCC1)c1ccc(-c2ccc(N3CCSCC3)nc2)cc1 | 0 | 28µM | 0 | 0
COCCNc1nc2cc(C(=O)N[C@@H]3CC[C@@H](N)C3)ccc2n1C | 0 | 22µM | 0 | 0
Cc1noc2c(-c3ccc4c(ccn4C)c3)cc(-c3cccnc3)nc12 | 0 | 32µM | 0 | 0
O=C(Nc1ccc(F)c(Cl)c1)C1=NO[C@@H]2CN(Cc3cccnc3)C[C@H]12 | 0 | 0 | 0 | 0
COCCNC(=O)Cc1c[nH]c2ncc(-c3ccccc3)cc12 | 0 | 40µM | 0 | 0
O=C(NC1CC1)c1nc(-c2cc(Cl)cc(Cl)c2)c2ccccn12 | 0 | ? | 0 | 0
Cc1ccc(-c2nc3cnccn3c2NCCC(=O)N2CCCCC2)cc1 | 0 | 32µM | 0 | ?
Cc1ccc(CN(C(=O)CCCc2cccs2)C2CC2)cc1 | - | 0 | - | -
Cc1nc(-c2ccc(S(=O)(=O)Nc3ccc(Cl)cc3C)cc2)co1 | - | 0 | - | -
O=C(NCCCN1CCCC1)c1ccc(-c2ccc(N3CCCCC3)nc2)cc1 | 0 | 22µM | 0 | 0
COCCN(C)C(=O)C1(C)CN(Cc2ccccc2)Cc2ccc(NCC(C)C)nc21 (stereo not drawn) | ? | 32µM | 0 | ?
Cc1noc(-c2cccs2)c1C(=O)NC(C)c1cccc2ccccc12 (stereo not drawn) | 0 | 32µM | 0 | 0
CN1[C@@H](CCC(=O)N2CCN(c3ccccn3)CC2)CNC(=O)[C@@H]2[C@H]1CCN2Cc1ccc(CO)o1 | 0 | 32µM | 0 | 0
O=C(Nc1cccc(C(F)(F)F)c1)c1nc2c(o1)CCN(Cc1cccc(F)c1)CC2 | 0 | 28µM | 0 | 0
Cc1ccc(C(=O)NC2CC(=O)N(CCCc3ccccc3)C2)s1 (stereo not drawn) | 0 | 0 | 0 | 0
COc1cc(F)ccc1-c1cc2c(ccn2Cc2ccncc2)c(N2CCOCC2)n1 | 0 | 35µM | 0 | 0
Cn1cnc2cc(-c3cccc4[nH]ncc34)cc(C(=O)NCc3cccnc3)c21 | 0 | 40µM | 0 | 0
Cc1ccc(C(CC(=O)N2CCc3ccccc3C2)c2cn(C)c3ccccc23)cc1 (stereo not drawn) | 0 | 17.8µM | 0 | 0
O=C(c1noc(-c2ccc(F)cc2)n1)N1CCN(c2ccccc2)CC1 | 0 | ? | 0 | 0
COC1CCN(C(=O)Cc2c[nH]c3ncc(-c4ccccc4)cc23)CC1 | 0 | 40µM | 0 | 0
O=C1CC(c2noc(-c3ccoc3)n2)CN1C1CCCCC1 (stereo not drawn) | 0 | 0 | 0 | 0
COc1ccccc1-c1ncc2c(n1)OCCN(Cc1ccc(F)cc1F)C2=O | 0 | 35µM | 0 | 0
COCCN1C(=O)c2ccccc2C(C(=O)Nc2ccccc2C)C12CCCCC2 (stereo not drawn) | 0 | 0 | 0 | 0
CCC(C(=O)c1ccc(Cl)cc1)C(c1ccc(Cl)cc1)C(C(=O)OC)C(=O)OC (stereo not drawn) | - | 0 | - | -
COCCNC(=O)Cc1c[nH]c2ncc(-c3ccc(OC)cc3)cc12 | 0 | 35µM | 0 | 0
SMILES | SNCA expr inh | KDM5B inh | IP6K1 inh | SNCA viab count
CNC(=O)CCn1ncc2cc(OCc3ccccc3-c3cccc(NC(C)=O)c3)ccc21 | 0 | 0 | 0 | 0
COc1ccc(C(=O)Cn2c(=O)c(-c3cc(C)ccc3NC(C)=O)nc3ccccc32)cc1 | 0 | ? | 0 | ?
CN(C)CC(=O)N1C[C@@H]2C[C@H](C1)c1ccc(-c3ccccc3CN3CCOCC3)c(=O)n1C2 | 0 | 18µM | 0 | 0
Cn1ncc2c(C(=O)NCc3cccc(F)c3)cc(-c3ccc(Cl)cc3Cl)nc21 | 0 | - | 0 | ?
COc1ccccc1CNC(=O)c1cc2c(s1)-c1ccccc1OC2 | 0 | ? | 0 | 0
Cc1ccc([S+](=O)([O-])NC2CCN(c3nc4ncccc4o3)CC2)cc1 | 0 | ? | 0 | 0
CC(C)c1nccn1CCCNC(=O)c1ccc(NC2CCC(O)CC2)nc1 (stereo not drawn) | 0 | 28µM | 0 | 0
CC(=O)Nc1cc(C(=O)NC2CCCCC2)c2ccc(C)nc2c1 | 0 | 22µM | 0 | 0
CN(Cc1ccccc1)C(=O)C[C@@H]1c2nc(NC(=O)c3ccc(F)cc3)sc2C[C@@H]2[C@](C)(CO)[C@H](O)CC[C@]21C | 0 | 35µM | 0 | 0
CCN(C)C(=O)C(C)N1CCc2onc(-c3ccc(-c4ccccc4)cc3)c2C1 (stereo not drawn) | 0 | 25µM | 0 | 0
Cc1cn2nc(C(=O)N3CCN(c4ccccc4F)CC3)cc2c(N2CCCC2)n1 | ? | 32µM | 0 | 0
Cn1ncc2c(NCCc3cn4ccccc4n3)nc(C3CCCC3)nc21 | 0 | 20µM | 0 | 0
C[S+](=O)([O-])N1CC2(CCN(C(=O)CCC(=O)O)C2)Cc2ccccc21 (stereo not drawn) | 0 | 39.8µM | 0 | 0
Cc1cccc(C)c1-c1nc(C(=O)N2CCCC2)n2ccccc12 | 0 | 40µM | 0 | 0
Cn1cccc1CN1CCC2(CC1)CN(c1ncccn1)CC2CO (stereo not drawn) | 0 | 32µM | 0 | 0
CNC(C)c1ccc(Oc2ccccc2)cc1 (stereo not drawn) | 0 | 0 | 0 | 0
Cc1ncc(CO)c(CN2CCCC3(Cc4ccccc4CNC3=O)C2)c1O (stereo not drawn) | 0 | 79µM | 0 | 0
CCCN(CCC)S(=O)(=O)c1c(C(=O)OCC)c(C)n(C)c1C | - | 0 | - | -
COc1ccc2c(c1)OCC(CNC(=O)c1ccc(C(C)C)n(C)c1=O)C2 (stereo not drawn) | 0 | ? | 0 | 0
O=C(Nc1ccccc1)N1CCC(OCCOc2cccnc2)CC1 | 0 | - | 0 | 0
N#CC1CCN(C(=O)c2nc(-c3ccc(Cl)cc3Cl)c3ccccn23)CC1 | 0 | 28µM | 0 | 0
COc1ccc2cc(C(=O)NC3CCN(C(=O)N4CC5CC(C4)[C@H]4CCCC(=O)N4C5)CC3)[nH]c2c1 (stereo partly drawn) | 0 | 28.2µM | 0 | 0
COc1cccc(-c2ccc(C(=O)N3CCC(C(=O)N4CCC(Cc5ccccc5)CC4)CC3)cc2)c1 | 0 | - | 0 | 0[12.5 µM]
CN1CCC2(C1)CN(CC1CCOCC1)c1ccc(C(=O)NCCc3ccccc3)cc12 (stereo not drawn) | 0 | 32µM | 0 | 0
COc1ccc(-c2cc(-c3ccccc3)nc3c(C)noc23)cc1OC | 0 | 25µM | 0 | 0
SMILES | SNCA expr inh | KDM5B inh | IP6K1 inh | SNCA viab count
O=C1NCc2cc(-c3cc4c(ccn4Cc4ccncc4)c(N4CCOCC4)n3)ccc21 | 0 | 32µM | 0 | 0
O=C(Nc1nc2ccccc2s1)c1ccc2c(c1)OCCN(CCC(F)(F)F)C2 | 0 | 32µM | 0 | 0
c1cc(Cn2ccc3c(N4CCOCC4)nc(-c4cncnc4)cc32)ccn1 | 0 | 0 | 0 | 0
CN1CCCN(C(=O)CC2CCCC2)c2ccccc21 | 0 | 0 | 0 | 0
CC(=O)Nc1cccc(-c2cnc3[nH]cc(CC(=O)N4CCOCC4)c3c2)c1 | 0 | 32µM | 0 | 0
CC(C)c1nc2ccc(C(=O)NCCCN3CCN(c4ccc(F)cc4)CC3)cc2o1 | 0 | 0 | 0 | 0
O=C(C1CCCN(c2nc3ncccc3o2)C1)N1CCCC1 (stereo not drawn) | 0 | 25µM | 0 | 0
CCC(C)NC(=O)c1ccc(-c2ccc(N3CCSCC3)nc2)cc1 (stereo not drawn) | 0 | ? | 0 | 0
COc1ccc(NC(=O)NCc2cccn2Cc2cccc(F)c2)cc1OC | - | 0 | - | -
CN(C)CCOC(=O)C12CC3CCC(CC(C3)C1)C2 | - | 0 | - | -

Assay outcomes: PubChem, National Center for Advancing Translational Sciences (NCATS)
